Source: PubChem BioAssay (National Center for Advancing Translational Sciences (NCATS))
An excerpt weighted towards active compounds, which were near 8.3% of everything screened.
MCF10A rereplic = DNA re-replication induction in MCF 10a cells | 2.9% of 350,000 active | MCF 10A DNA re-replication, Hoechst nuclear intensity, 48 h | Potency, µM (titrated, usually from 46.1 µM), inactives show at the top dose activity, positive = re-replication, most hits filed as activators; also: potency is read from the fitted curve at half-maximal effect; % of control where 0% means no effect; nearly all actives have a fitted effect of over 50% in size
SW480 rereplic = induces DNA re-replication in SW480 colon adenocarcinoma cells | SW480 DNA re-replication, Hoechst DNA content imaging, 48 h | Potency, µM (top dose mostly 46.1 µM), without a hit: at the highest dose re-replication activation, usual class: activators | 1.8% of 340,000 active | AID 624297; also: potency is read from the fitted curve at half-maximal effect; % of control where 0% means no effect; nearly all actives have a fitted effect of over 55% in size
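Compounds, transferred as 23 nL by pin tool, were incubated with cells for 48 hr; DNA content per nucleus was then quantified by Hoechst staining and fluorescence plate imaging.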
RORgamma inh = ROR gamma (mouse) transcription inhibition; Drosophila S2 Gal4-RORgamma UAS-luciferase reporter, 20 h; P51450; 5.4% of 310,000 active; AID 2551; Potency, µM (highest dose often 53.6 µM), for the others: at the top dose activity change, negative = inhibition, actives largely listed as inhibitors; also: potency is read from the fitted curve at half-maximal effect; % is scaled to controls: 0 for no effect and ±100 for the full control effect; nearly all actives have a fitted effect of over 60% in size
Target sequence (P51450 whole entry, looked up, the tested form may be a part): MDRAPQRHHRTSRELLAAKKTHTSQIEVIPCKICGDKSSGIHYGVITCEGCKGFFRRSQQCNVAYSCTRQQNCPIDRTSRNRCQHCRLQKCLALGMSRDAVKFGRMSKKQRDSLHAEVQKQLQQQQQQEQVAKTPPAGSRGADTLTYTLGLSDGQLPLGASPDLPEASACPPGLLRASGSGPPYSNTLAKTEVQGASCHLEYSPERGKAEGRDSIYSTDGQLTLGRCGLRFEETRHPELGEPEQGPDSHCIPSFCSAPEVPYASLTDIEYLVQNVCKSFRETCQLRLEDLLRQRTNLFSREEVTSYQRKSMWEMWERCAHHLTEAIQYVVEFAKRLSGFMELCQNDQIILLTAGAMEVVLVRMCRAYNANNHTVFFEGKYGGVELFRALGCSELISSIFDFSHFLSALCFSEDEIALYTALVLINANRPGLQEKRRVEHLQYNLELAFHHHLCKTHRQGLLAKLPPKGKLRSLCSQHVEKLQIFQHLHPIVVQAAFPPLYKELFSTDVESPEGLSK
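Schneider cells (Drosophila), stable Gal4 DBD–ROR gamma + UAS-luc; 1 hr cmpd preincubation; Cu2+ induction 700 uM final; 20 hr ambient; luminescence.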
Chronic BCR inh = chronic active BCR signaling inhibition. ABC-DLBCL IkBa-CBG/CBR reporter, luminescence ratio, 4 h. Potency, µM (highest dose often 46.1 µM), for inactives: top-dose activity change, negative = inhibition, hits mostly inhibitors. 0.05% of 340,000 active. AID 493014; active = well fitted inhibition curve with a large enough effect in the signal ratio, with a control signal flat, not every such curve was filed as active; inconclusive = small, poorly fitted or top-dose-only effect, or effect the other way, or a change in a side signal; the % refers to the signal ratio;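 also: potency is read from the fitted curve at half-maximal effect; plate controls were basal doxycycline-induced cells for no effect and cells given 10 µM MG132 for full effect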
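Concentration-response series (up to 46 uM) were applied to TMD8 dual-reporter cells for 4 h at 37C with doxycycline. Green/red ratio, after filter-overlap correction, defined %Activity; red signal alone was normalised to basal cells and zero luminescence.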
VP16 counter = inhibits Gal4-VP16 luciferase reporter, ROR gamma counter-screen. Drosophila S2 Gal4-VP16 UAS-luciferase, luminescence, 20 h. Potency, µM (titrated, usually from 53.6 µM), for the others: at the top dose activity, negative = inhibition, hits mostly inhibitors. 3.5% of 310,000 active. AID 2546;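 also: Gal4-VP16 expression switched on by copper sulfate through the metallothionein promoter; potency is read from the fitted curve at half-maximal effect; % is scaled to controls: 0 for no effect and ±100 for the full control effect; nearly all actives have a fitted effect of over 50% in size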
Giardia killer = kills Giardia lamblia; Giardia lamblia trophozoite viability; activity change, % at 7.66 µM, hits read low; 0.15% of 340,000 active; in the data active = activity change below about -80%; inconclusive = between about -30% and that limit;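 also: parasites exposed to compound for two days anaerobically before the ATP read; % is scaled to controls: 0 for no effect and ±100 for the full control effect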
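Viability, read as ATP luminescence: trophozoites at 100 cells/well, compound added, 48 hrs anaerobic at 37 deg C, then 15-30 min room-temperature development before reading.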
An asterisk follows results filed as active; ? = inconclusive; . = no result shown; [ ] = remark or other dose. Unless noted, calls follow the shape of the dose curve; as a rule, active = well fitted curve in the direction sought with a large enough effect; inconclusive = small, poorly fitted or top-dose-only effect, or another doubt; inactive = no such curve, though single readings can be large; an effect the other way counts as inactive or inconclusive.

SMILES | MCF10A rereplic | SW480 rereplic | RORgamma inh | Chronic BCR inh | VP16 counter | Giardia killer
COc1ccc(C(=O)Nc2nc(CC(=O)NCCc3ccccc3OC)cs2)cc1 | 13% | 1% | . | -4% | . | -6
Cc1ccc(C(=O)N/N=C\c2ccc([N+](=O)[O-])s2)cn1 | -4% | ? | 2.8µM* | -1% | 3.2µM* | ?
CSc1nnc(-c2cc(-c3ccc(C)cc3)nc3ccccc23)o1 | 3% | 2% | -5% | ? | 5% | 4
CC1CCCC/C1=N\NC(=S)Nc1ccccc1 (centres undefined) | -6% | 2% | -111% | -7% | -1% | -20
CCCN(CCC)C(=O)C1CC(=O)OC12CCCCC2 (centres undefined) | 5% | 4% | 4% | ? | 3% | 28
COc1cccc(/C=c2\s/c(=C\C(=O)C(C)(C)C)[nH]c2=O)c1 | ? | ? | 10µM* | 1% | ? | -3
Cc1nn(-c2ccccc2)c2c1C(c1cccs1)C(C#N)=C(N)O2 (centres undefined) | 7% | -1% | 6% | ? | 15% | 11
O=C1/C(=C/c2cccnc2)CCc2c1[nH]c1ccccc21 | ? | 21µM* | 12% | ? | -6% | 2
CC(C)C[C@H](NC(=O)c1[nH]cnc1C(=O)N[C@@H](C)c1ccccc1)C(=O)OC(C)(C)C | ? | 7% | 0.63µM* | ? | 0.63µM* | 3
O=C(N/N=C\c1cn(-c2ccccc2)nc1-c1ccccc1)c1ccc2c(c1)OCO2 | 12% | 0% | 1.8µM* | ? | ? | 5
COc1ccccc1-n1cc([C@@H]2C[C@H]3CN(c4ccccc4)C(=O)[C@]34CCCN24)cn1 | 2.6µM* | 8.2µM* | -2% | -13% | 0% | -16
COc1ccc(NC(=S)N2CCCC2)cc1 | 0% | -6% | 7% | -1% | -5% | -22
O=C(CNC(=O)C1COc2ccccc2O1)N/N=C\c1ccccc1Cl (centres undefined) | -9% | 2% | 10% | 6% | -12% | -12
CCN1C=C(C(=O)OC)C(c2cccc(OC)c2OC)C(C(=O)OC)=C1 | ? | 16µM* | 8% | -7% | 8% | -5
COc1cc(C2NC(=O)NC(C)=C2C(=O)OCC2CCCO2)cc(OC)c1OC (centres undefined) | -2% | 0% | -18% | 0% | -14% | -5
CC1Cc2cc(S(=O)(=O)N3CCC(C(=O)N4CCN(c5ccccc5F)CC4)CC3)ccc2N1C(=O)C1CC1 (centres undefined) | 9% | 7% | 8% | -3% | -3% | -5
Oc1ccc(NC(=S)Nc2ccc(F)cc2)cc1 | 4% | -3% | 25% | 0% | -6% | 14
NC(=S)N/N=C1\CC(c2ccc3c(c2)OCCCO3)Oc2ccc(F)cc21 (centres undefined) | 15% | -3% | -5% | 18µM* | 0.56µM* | -29
COc1cc(C(=O)NCCC(=O)NCc2c(F)cc(F)cc2F)cc(OC)c1OC | 10% | -20% | -10% | 2% | 2% | 3
O=C(C1CCCCC1)N1CCCc2ccccc21 | 12% | -2% | 6% | 6% | -2% | 9
CCCCNc1nc(N(C)c2ccccc2)nc(-n2ccnc2)n1 | ? | ? | 10µM* | -2% | ? | -15
Cn1cnc([N+](=O)[O-])c1Oc1ccc2ccccc2c1 | 4.1µM* | 6.5µM* | -33% | ? | ? | -14
CC(C)c1ccc(/C=C/C(=O)NC2=NCCS2)cc1 | . | . | 8.9µM* | 3% | ? | .
C=CCNC(=S)N(CC)c1cccc2ccccc12 | -3% | -94% | 7.1µM* | 1% | ? | 0
Cc1cc(C(=O)OCC(=O)NCc2ccco2)c(C)n1-c1ccc(F)cc1 | 2.1µM* | 3.7µM* | 9% | ? | -3% | -1
SMILES | MCF10A rereplic | SW480 rereplic | RORgamma inh | Chronic BCR inh | VP16 counter | Giardia killer
CCN(CC)CCNC(=O)Cn1cnc2sc(C)c(S(=O)(=O)N3CCN(c4ncccn4)CC3)c2c1=O | -5% | 1% | 18% | ? | -1% | -10
CC(=O)c1ccc(NC(=O)COC(=O)c2c3c(nc4ccccc24)/C(=C\c2cccs2)CCC3)cc1 | 5.8µM* | 21µM* | ? | 5% | ? | ?
NC(=O)NCCCC(NC(=O)c1ccc(C#CC2(O)CCCCC2)cc1)C(=O)O (centres undefined) | -1% | 1% | 6% | 0% | 0% | -4
O=C(Nc1nc2ccccc2[nH]1)c1cccc([N+](=O)[O-])c1 | 4% | 12% | 0.89µM* | ? | ? | -4
COc1ccc2c(c1)CCC/C2=N\NC(=O)c1ccoc1C | -1% | 5% | 40µM* | ? | ? | -16
Cc1ccc(-c2c(C(=O)N/N=C/c3ccc(C)o3)nnn2-c2nonc2N)cc1 | 1% | -7% | 7.9µM* | -7% | 11µM* | -16
N#CC1=C(N)C(C#N)(C#N)[C@H](c2c(F)cccc2F)[C@H]2CC3(CC=C12)OCCO3 | 4.1µM* | 3.3µM* | -35% | -4% | -3% | -4
CN1C(=O)NC(c2ccccc2)(C(F)(F)F)S/C1=C(/C#N)c1nnc(N2CCOCC2)n1-c1ccccc1 (centres undefined) | 19% | -4% | 14µM* | ? | ? | -1
CC(=O)/C(=N\Nc1ccc(Cl)cc1)Sc1nnc(-c2ccccc2)n1-c1ccccc1 | ? | 26% | 6.3µM* | ? | 6.3µM* | -2
CCOc1ccc(CNCCN2CCCC2)cc1 | 3% | 2% | -31% | -7% | 1% | 12
Cc1[nH]c2ccc(-c3nnc(SCC(=O)c4ccccc4F)o3)cc2c1C | 16µM* | 4% | 12% | ? | -1% | 7
N#CCSc1nc2c(c(=O)n1Cc1ccco1)C1(CCCC1)Cc1ccccc1-2 | 13µM* | 18% | -21% | ? | -7% | 23
O=C(CSc1nnnn1C1CC2CCC1C2)Nc1ccnc2ccccc12 (centres undefined) | 2% | -4% | ? | -1% | 0.0022µM* | 12
CCN1CCN(Cc2ccc(NC(=O)c3ccc(C)c(NC(=O)c4nccn4C)c3)cc2C(F)(F)F)CC1 | -7% | -1%[9.22 µM] | ? | 3% | ? | -20
Cc1ccc(C)n1-c1cccc(S(=O)(=O)N2CCOCC2)c1 | 18µM* | ? | 5% | -15% | -1%[10 µM] | -26
O=[N+]([O-])c1ccc(Sc2cccc3cccnc23)c([N+](=O)[O-])c1 | -1% | 24% | 7.1µM* | ? | 7.1µM* | -15
O=C(NCCCCNC(=O)C1CCCC1)C1CCCC1 | -1% | -10% | -28% | -1% | 3% | -12
COc1cc2c(cc1OC)CN(CC(=O)NC(=O)NC1CCCCC1)CC2 | 19% | -4% | 5% | ? | -12% | 8
CCc1nnc(NC(=O)CSc2ncnc3scc(-c4ccc(C)cc4)c23)s1 | ? | 4% | 0% | -4% | -1% | -7
CCC(=O)Nc1ccc(S(=O)(=O)N2CCc3ccccc32)cc1 | ? | -11% | 61% | 0% | -8% | -7
